The structures appear in SMILES notation. Of roughly 21,000 targets only a part is listed; those with the largest changes were picked by preference.

For the experiment, the target named is PKN2_Q16513_118_LQELNAHIVVSDPEDITDCPR (UniProt Q16513). The experiment can be described thus: probe-labelled cysteine peptide fold change vs DMSO (competition) (log2 fold change); higher = less target engagement (more negative = stronger competition). The following applies: THP-1, incubation time: 4 h.
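Note: competitive profiling in live THP-1 cells: cysteine peptides tagged with an iodoacetamide desthiobiotin (IA-DTB) probe, intensity after compound treatment relative to DMSO-treated cells.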

Chain of UniProt Q16513 (Q16513 whole entry, looked up): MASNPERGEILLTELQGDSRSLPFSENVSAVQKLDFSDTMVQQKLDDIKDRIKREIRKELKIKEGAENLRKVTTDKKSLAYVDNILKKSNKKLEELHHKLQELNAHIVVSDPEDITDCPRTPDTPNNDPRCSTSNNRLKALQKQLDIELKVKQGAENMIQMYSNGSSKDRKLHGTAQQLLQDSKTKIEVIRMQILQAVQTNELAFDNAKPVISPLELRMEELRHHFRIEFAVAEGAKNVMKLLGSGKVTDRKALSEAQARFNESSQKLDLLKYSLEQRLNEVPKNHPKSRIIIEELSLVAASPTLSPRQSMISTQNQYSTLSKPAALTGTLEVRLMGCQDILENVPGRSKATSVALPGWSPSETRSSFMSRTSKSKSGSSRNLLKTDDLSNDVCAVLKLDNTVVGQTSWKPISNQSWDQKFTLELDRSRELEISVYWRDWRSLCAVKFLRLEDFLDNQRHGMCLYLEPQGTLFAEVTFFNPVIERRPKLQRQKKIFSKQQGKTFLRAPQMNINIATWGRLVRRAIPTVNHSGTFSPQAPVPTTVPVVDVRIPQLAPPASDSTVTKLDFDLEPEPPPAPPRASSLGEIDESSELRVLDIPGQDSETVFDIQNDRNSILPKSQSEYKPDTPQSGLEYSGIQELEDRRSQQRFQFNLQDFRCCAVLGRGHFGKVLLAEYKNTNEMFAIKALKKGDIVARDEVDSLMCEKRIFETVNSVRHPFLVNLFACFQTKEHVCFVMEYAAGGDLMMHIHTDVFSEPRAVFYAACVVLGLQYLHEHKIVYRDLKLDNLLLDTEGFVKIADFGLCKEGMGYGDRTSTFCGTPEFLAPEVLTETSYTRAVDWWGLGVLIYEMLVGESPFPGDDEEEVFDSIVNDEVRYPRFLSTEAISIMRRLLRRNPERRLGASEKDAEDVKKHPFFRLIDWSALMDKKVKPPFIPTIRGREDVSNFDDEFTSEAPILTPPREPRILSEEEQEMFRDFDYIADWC

In the case of `Cc1cc(C(=O)N2CCCN(C(=O)CCl)CC2)ccc1-c1ccccc1` [compound 10], the “probe-labelled cysteine peptide fold change” value is -0.00661 (10 µM) and 0.269 (50 µM).

The values are drawn from the supplement of paper PMC12067093, “Discovery and optimisation of a covalent ligand for TRIM25 and its application to targeted protein ubiquitination” (Chemical Science, 2025).
